PubChem BioAssay AID493073 (Broad Institute, 2011)
The whole screen tested about 1,200 compounds, of which about 810 (68%) were called active. How the calls were made is not given here. The set was probably picked from earlier hits. Only a sample is shown. Measured potencies and affinities stand elsewhere.

Experiment: TRPM1 promoter luciferase signal decrease, dose response, MITF inhibitor project, cell-based, SK-MEL-5, cherry-picked, set 3 (AID 493073)
Conditions: SK-MEL-5 TRPM1 promoter luciferase, 24 h; series mostly up to 35 µM; activity change, negative = inhibition: at the top concentration

Activity change, negative = inhibition, inactive:
Cc1ccc(/C=c2/sc3n(c2=O)CCCN=3)o1 -79.4%, CCCCOc1ccc(-c2ncc([N+](=O)[O-])cn2)cc1 84.2%, Cc1ccc2oc(=O)n(CCCOc3ccccc3)c2c1 102%, CN(CC(=O)N1CCCCCC1)S(=O)(=O)c1ccccc1 43.9%, CC1CCN(C(=O)c2cc3ccccc3o2)CC1 102%, Nc1nnc(/C=C/c2ccccc2Cl)s1 39%, CC(=O)c1c(C)[nH]c(C(=O)Nc2ccc(C)c(C)c2)c1C -69.8%, CC(C)(C)OC(=O)N1CCN(C(=O)c2nc[nH]c2C(=O)N2CCN(c3ccccc3)CC2)CC1 -40.2%, NC(=O)c1ccccc1NC(=O)/C=C/c1cccc(Cl)c1 110%, Cc1cc(Cl)ccc1OCCCC(=O)N1CCOCC1 94.9%, O=Cc1ccc(N2Cc3ccccc3C2)cc1 35.6%, O=C1N=C(N2CCOCC2)S/C1=C\C=C/c1ccccc1 61.8%, C=CCN1C(=O)S/C(=C\c2ccc(N3CCOCC3)cc2C)C1=O 92%, CC(C)(C)N=Cc1cc(-c2ccccc2)sc1O 80.6%, CCOC(=O)c1cnc2c(ccc3ccccc32)c1N 7.22%, c1ccc(-n2ncc3c(NCc4cccs4)ncnc32)cc1 10.2%, COCC(C)Nc1ncnc2c1cnn2-c1ccc(Cl)cc1 (stereo not drawn) 22.2%, CCCCN=C(C)c1c(O)c2ccccc2oc1=O 114%, COc1ccccc1-c1nc(-c2ccc(C)nc2OC)no1 94.9%, COc1ccccc1-c1nnc(-c2ccc(C)cc2)o1 -51.6%, CCCCOC(=O)c1[nH]c(C)c(C(=O)OC)c1C -83.5%, CCOC(=O)c1cc2sccc2n1CC(=O)N1c2ccccc2CC1C (stereo not drawn) -77.9%, CCN(C(=O)c1ccco1)c1nc(-c2ccc(OC)cc2)cs1 42.3%, CS(=O)(=O)c1ccc2nc(NC(=O)c3ccccc3Br)sc2c1 25.9%, Cc1ccc(-c2noc(CN3CCCCC3)n2)cc1 132%, CCCCOc1ccc(-c2nnn(C(C)(C)C(=O)OC)n2)cc1 47.7%, COc1ccc(/C=N/N=C2/SCC(=O)N2Cc2ccccc2)cc1 -76.4%, O=[N+]([O-])c1ccccc1OCCCOc1cccc2cccnc12 124%, C=CCOc1ccc(/C=C/C(C)=N\O)cc1 95.6%, O=C(CSc1ccccn1)c1ccc2c(c1)OCO2 40.3%, COc1ccc(C(=O)/C=C(\C)Nc2ccc3c(c2)OCO3)cc1 32.1%, CCOC(=O)C1(Cc2cccc(OC)c2)CCCN(C(=O)CSC)C1 (stereo not drawn) 115%, N#Cc1nc(/C=C/c2ccccc2)oc1NCCCN1CCOCC1 71.7%, Cc1cc(C(=O)Nc2ccc([N+](=O)[O-])cn2)cs1 76.1%, CC(=O)c1cccc(Nc2nc(-c3cccnc3)cs2)c1 104%, Cc1cc(O)ccc1Nc1nc(-c2cccnc2)cs1 72.3%, C/C(=N/N=C(/C)c1cccs1)c1cccs1 34.9%, Cc1nn(C)cc1/C=C/C(=O)c1cccs1 107%, C/C(=N/Nc1nc(C)c(C)s1)c1cccc([N+](=O)[O-])c1 93.8%, Cc1nc2cc(NC(=O)Nc3cccc([N+](=O)[O-])c3)ccc2n1C 78.1%, CCCN1C(=O)c2ccc(C(=O)Nc3cc(C)ccc3O)cc2C1=O 90.1%, CC1Cc2cc(-c3csc(N)n3)ccc2O1 (stereo not drawn) 79.4%, COc1ccc(Nc2oc(-c3ccc(OC)cc3)nc2C#N)cc1 108%, CC(=O)Nc1ccc2c(c1)ncn2-c1ccccc1 63.4%, O=C1c2ccccc2CN1c1ccccc1 101%, N#Cc1cnc2sc3ccccc3n2c1=N 66.7%, CC1(C)CC(=O)c2cnc(N3CCc4ccccc43)nc2C1 66.5%, O=C(NCCSc1ccccc1)c1ccccc1F 88.7%, COc1ccc(-c2nc3n(c2C)Cc2ccccc2-3)cc1 17.8%, COc1ccc(-c2cc(-c3ccccc3O)[nH]n2)cc1OC 112%, COc1ccc(C(=O)Nc2nc3ccc(OC)cc3s2)cc1 41.9%, CCOC(=O)c1ccc(NC(=O)c2ccnn2C)cc1 86.7%, Cc1ccc(NC(=O)c2ccc(OCC3CCCO3)cc2)c(C)c1 (stereo not drawn) -25.5%, CCCOc1ccc(C(=O)Nc2ccc3c(c2)OCCO3)cc1 4.15%, CCOC(=O)c1ccc(NC(=O)CC2SCCNC2=O)cc1 (stereo not drawn) 60.9%, COc1cc(/C=N/N=C(N)N)ccc1OCc1ccc(Cl)cc1 -110%, Cc1ccc2nc(-c3ccncc3)[nH]c2c1 39.9%, CC(=O)N/C(N)=N/c1nc(=O)c2ccccc2s1 58.1%, COc1ccc(NC(=O)c2scc(S(=O)(=O)C(C)C)c2N)cc1 81.7%, COc1ccc(/C=N/NC(=O)Cc2cccs2)cc1 97.3%, CCOc1ccc(N(CC(=O)Nc2ccc(OC)cc2)S(C)(=O)=O)cc1 55.1%, Nc1c(-c2ccc(Cl)cc2)nnn1-c1ccccc1 98.5%, CCSc1nc2c(cnn2-c2ccccc2)c(=O)n1N 14.1%, CCn1nccc1C(=O)Nc1ccc(C)c(C)c1 101%, O=C(CCNc1ccccc1)c1ccc2c(c1)OCO2 131%, C=CCn1cccc(C(=O)Nc2ccc(C)c(Cl)c2)c1=O 113%, O=C(Nc1ccc(F)c(Cl)c1)c1ccc2c(c1)OCO2 54.8%, O=C(Cn1cnc2ccccc2c1=O)Nc1ccc2c(c1)OCCO2 -35.9%, Cc1cccc(N(O)C(=O)Nc2cccc(Cl)c2)c1 69.6%, CC(O)CNC(=O)C1CCN(Cc2ccc(OCc3ccccc3)cc2)CC1 (stereo not drawn) 93.9%, Nc1nc2ccccc2n1/N=C/c1ccc(-c2ccccc2)o1 117%, Cc1c(/C=C/C(=O)c2ccc(Cl)s2)cnn1C -44%, CCCCOC(=O)Nc1ccc2c(C)cc(=O)oc2c1 109%, Cc1ccc(NC(=O)c2cc(-c3cccs3)on2)cc1 74.4%, Cc1cc(C)c2sc(N(CCCN(C)C)C(=O)COc3ccc(Cl)cc3)nc2c1 -102%, Cc1ccc2nc(N(CCCN(C)C)C(=O)c3ccc4c(c3)CCCC4)sc2c1 -110%, CC(=O)N/C(N)=N/c1nc2cc(C)ccc2o1 28.1%, CCOC(=O)c1cn2nc(Oc3ccccc3)ccc2n1 31.2%, Cc1cn(CCC(=O)Nc2ccccc2N2CCOCC2)c2ccccc12 108%, Clc1c(-c2ccccc2)nc2ccccn12 89.1%, CCOC(=O)CSc1nc2cc(OCC)ccc2cc1C#N 123%, C=CCNC(=O)Cn1nnc(-c2ccc(-c3ccc(OC)cc3)cc2)n1 -35.5%, O=C(Cn1cnc2c(oc3ccccc32)c1=O)c1ccccc1 96.8%, c1ccc(Cc2cc(-c3ccccc3)on2)cc1 108%, O=[N+]([O-])c1c(NCCCO)cc(Sc2ccc(Cl)cc2)c2nonc12 -93.6%, CC1CC2(C)Oc3ccccc3CC2C(C)C1CNCCCN(C)C (stereo not drawn) -98.7%, O=[N+]([O-])c1cccc(/C=N/Nc2ncc(Br)cn2)c1 123%, Cc1cc(C)c2c(N)c(C(=O)N/N=C/c3cccnc3)sc2n1 81%, Cc1ccc(NC(=O)c2cc3cccc([N+](=O)[O-])c3[nH]2)cc1 28.5%, O=C(CC(=O)c1ccccc1)Nc1ccccn1 -11.2%, N/C(CS(=O)(=O)c1ccccn1)=N\OC(=O)c1ccccc1Cl 48.9%, COC(=O)[C@@H](C)NC(=O)c1ccc2oc(CCc3ccccc3)nc2c1 92.7%, COc1ccc(NC(=O)c2cc3ccccc3[nH]2)cc1 88.3%
